# Values joined by “and” are separate entries in the source; they are usually repeats but may differ in a detail not shown here. Equal entries are not always repeated. Compounds without any hit were thinned out: in the full panel of roughly 83,000, 20% have a hit.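 Testing used 96-well plates and a 48-hour single-concentration exposure. Example: -40 means 40% of the starting cells died.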 Values without a mark were called inactive. Active and inactive are the calls of the source. The calls were made as follows: active = growth percent below 10; inactive = the rest.
# System: MDA-MB-468 breast
# Assay: NCI-60 one-dose screen, 48 h (100 = growth as untreated, 0 = no growth, -100 = all killed)
# Conditions: 10 µM unless noted
row,SMILES,growth
1,CN1C(=O)/C(=C/c2ccc(C(=O)Nc3ncc(Cc4ccc(Cl)cc4)s3)cc2)SC1=S,25.2%
2,O=c1[nH]c(N2CCC(Cc3ccccc3)CC2)nc2sc3c(c12)CCCC3,104%
3,Cc1nn(-c2ccccc2)c2nc(CCl)[nH]c(=O)c12,26.6%
4,COc1ccc(-n2c(C)nc3c(c(C)nn3-c3ccccc3)c2=O)cc1,-15.7% (active)
5,CNc1ccc2nc3ccc(=[N+](C)C)cc-3sc2c1,-48.1% (active) and -39.5% (active)
6,CC1=C(/C=C/C(C)=C/C=C(C(=O)O)\C(C)=C\C(=O)O)C(C)(C)CCC1,109%
7,NC(=O)c1cc(Br)cc(Br)c1NS(=O)(=O)c1ccccc1,106%
8,COc1ccc(C2=Nc3c(N)ncnc3NC(c3cccc(Nc4ccnc5cc(C(F)(F)F)ccc45)c3)C2)cc1 (stereo not given),46.9%
9,O=C(CCCC(=O)N/N=C/c1cc(Cl)ccc1O)N/N=C\c1cc(Cl)ccc1O,10.3%
10,COc1cccc(-c2nc(-c3ccc(NC(=O)c4ccccc4)cc3)[nH]c2-c2ccnc(Br)c2)c1,28.8%
11,CCN(CC)CCCC(C)N/C(c1cccc(OC)c1)=c1\c(=O)[nH]n(-c2c3ccccc3nc3ccccc23)c(=O)\c1=C(/NC(C)CCCN(CC)CC)c1cccc(OC)c1 (stereo not given),-56.2% (active)
12,C=CC(=O)NCc1cccc(Nc2ncc(Br)c(NCCCNC(=O)C3CCC3)n2)c1,-80.4% (active)
13,CC1(C)CCCN1CCCN1c2ccccc2Sc2ccc(Cl)cc21,37.6%
14,O=S(=O)(NCCO)c1ccc(OCCOc2ccc(S(=O)(=O)NCCO)cc2)cc1,95.3%
15,O=C(O)CSCC(=O)Nc1cc(C(F)(F)F)ccc1Cl,105%
16,COc1ccc(-c2cn[nH]c2-c2cc(OC)c(OC)c(OC)c2)cc1,11.8%
17,O=C(Nc1ccc([N+](=O)[O-])cc1)C(=O)Nc1ccc([N+](=O)[O-])cc1,105%
18,CCOC(=O)Nc1nccs1,120%
19,COc1ccc2nc(-c3ccc(OC)c(OC)c3)cc(-c3nnc(SCC(=O)Nc4ccc(/C(C)=N\O)cc4)n3-c3ccccc3)c2c1,56.2%
20,COc1ccc(/C=C/C(c2cc(OC)c(OC)c(OC)c2)n2ccnc2)cc1O (stereo not given),40.6%

row,SMILES,growth
1,O=S(=O)(Nc1ccc(OC(F)F)cc1)c1ccc(-c2cnc(C3CC3)o2)cc1,-9.07% (active)
2,N#CC1=C(NC=O)Oc2c(ccc3ccccc23)C1c1ccccc1 (stereo not given),12%
3,OC(CCC(O)(c1ccccc1)c1ccccc1)(c1ccccc1)c1ccccc1,93.6%
4,COc1ccc(/C(=C/c2cc(OC)c(OC)cc2[N+](=O)[O-])C(=O)O)cc1,111%
5,CN(C)c1ccc(C(=C2C=CC(=[N+](C)C)C=C2)c2ccc(N(C)C)cc2)cc1,-82.4% (active)
6,O=S(=O)(c1cccc(NC2=Nc3cccc4cccc2c34)c1)N1CCCC1,36.4%
7,NC(=O)c1c(NC(=O)c2ccc3ccccc3c2)sc2c1CCC(=O)C2,85.8%
8,CC(C)(C)C(=O)OCOP(=O)(OCOC(=O)C(C)(C)C)C1CCCN(OC(=O)c2ccccc2)C1=O (stereo not given),29.6%
9,C1=CC2=CC=C3C=CC=C4C(c5nc6c7ccccc7c7ccccc7c6[nH]5)=CC(=C1)C2C34 (stereo not given),21.9%
10,CC1Cc2ccc(OCCN(C)C)cc2C1=O (stereo not given),96.2%
11,Cc1nn(-c2ccc(Cl)cc2)c2nc3c(nc12)C(=O)c1ccccc1-3,49.2%
12,CCCCc1ccc(NS(=O)(=O)c2cc3c4c(c2)CCN4C(=O)CC3)cc1,-25.9% (active)
13,Oc1ccccc1/C=N/Nc1nc(N/N=C/c2ccccc2O)nc(N2CCOCC2)n1,39.2%
14,COc1cc(/C=C\c2cc(OC)c(OC)c(OC)c2)cc(NC(=O)/C=C/c2cc(OC)c(OC)c(OC)c2)c1OC,36%
15,O=[N+]([O-])c1c(O)c(CNCCCO)cc(CNCCCO)c1O,108%
16,COc1cc(OC)c(C(=O)/C=C/c2cccc(OC(C)=O)c2)cc1CC=C(C)C,58.3%
17,CC(NCCC(c1ccccc1)c1ccccc1)c1ccccc1 (stereo not given),49%
18,COc1cc2[nH]c(C(=O)c3cc(OC)c(OC)c(OC)c3)c(N)c2cc1C#CCO,25.6%
19,CCCCCCCCCCCCNC(=S)N/N=C/c1ccc(Cl)c(Cl)c1,104%
20,OCCOSCCO,98.2%
